MCF10A rereplic: DNA re-replication induction in MCF 10a cells; MCF 10A DNA re-replication, Hoechst nuclear intensity, 48 h; Potency, µM (series often up to 46.1 µM), for inactives: at the top dose activity, positive = re-replication, actives largely listed as activators; 350,000 compounds, 2.9% hits; also: % of control where 0% means no effect; nearly all actives have a fitted effect of over 50% in size
KB-3-1 cytotox: kills parental KB-3-1 adenocarcinoma cells; AID 1347075; Potency, µM (doses to about 46.1 µM), hits mostly cytotoxic; KB-3-1 viability, CellTiter-Glo ATP luminescence, 72 h; 400,000 compounds, 1.4% hits; also: % is scaled to controls: 0 for no effect and ±100 for the full control effect; nearly all actives have a fitted effect of over 60% in size
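Luminescent ATP read-out (CellTiter-Glo) measures survival of drug-naive KB-3-1 cells after 72 h compound exposure at 37 °C. Titration series was screened from lowest to highest concentration, with DMSO vehicle plates as background controls.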
HT1080 IDH1KD tx: HT-1080 IDH1 knockdown cell toxicity (counter line) | HT-1080 IDH1 knockdown viability, ATP luminescence, 48 h | Potency, µM (highest dose often 46.1 µM), inactives show at the highest dose activity, negative = toxicity, actives largely listed as cytotoxic | 360,000 compounds, 2% hits;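 also: 0% = DMSO wells and -100% = cell-free medium wells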
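CellTiter-Glo luminescence after 48 h compound exposure at 37 degrees C of IDH1-knockdown HT-1080 cells in 5% FBS RPMI. %Activity scaled between DMSO wells and cell-free media wells, with curves fitted and assigned curve classes.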
SW480 rerep: inducers of DNA re-replication in SW480 colon cancer cells; 340,000 compounds, 1.8% hits; Potency, µM (doses to about 46.1 µM), for inactives: top-dose re-replication activation, actives largely listed as activators; SW480 DNA re-replication, Hoechst DNA content imaging, 48 h; also: % of control where 0% means no effect; nearly all actives have a fitted effect of over 55% in size
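Hoechst fluorescence of nuclei (405 nm excitation, 500-530 nm emission) measured by plate-scanning imager after 48 hr compound exposure at 37 C; re-replication scored as increased number of nuclei with elevated intensity.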
KB-V1 cytotox: kills drug-selected multidrug resistant KB-V1 cells | 400,000 compounds, 3.4% hits | KB-V1 MDR cells viability, CellTiter-Glo, 72 h | Potency, µM (titrated, usually from 46.1 µM), usual class: cytotoxic; also: % is scaled to controls: 0 for no effect and ±100 for the full control effect; nearly all actives have a fitted effect of over 60% in size
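Luminescent ATP read-out (CellTiter-Glo, 10 min) measures survival of drug-selected KB-V1 MDR cells after 72 h, 37 degrees C compound exposure. Medium: phenol-red-free DMEM, 10% FBS. Values from fitted concentration-response curves.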
HT1080-NT tox: kills 2HG-producing HT-1080-NT fibrosarcoma cells | HT-1080-NT fibrosarcoma viability, CellTiter-Glo ATP luminescence, 48 h | Potency, µM (doses to about 46.1 µM), without a hit: at the highest dose activity, negative = less viability, actives largely listed as cytotoxic | 360,000 compounds, 1.6% hits | AID 686970;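 also: NT is the 2HG producing partner of a matched IDH1 knockdown line; 0% = DMSO-treated cells and -100% = media-only wells without cells; nearly all actives have a fitted effect of over 55% in size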
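Fibrosarcoma NT cells, 750 per well in 5% FBS RPMI, were exposed to compound for 48 hours. Viability: CellTiter-Glo luminescence.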
Numbers without * were called inactive; i = inactive; ? = inconclusive; · = no result shown; [ ] = dose if it differs, or a comment. Compounds with a hit are over-represented: about 7.9% of the library has one in this group of screens. Calls follow the shape of the dose curve; as a rule, active = well fitted curve in the direction sought with a large enough effect; inconclusive = small, poorly fitted or top-dose-only effect, or another doubt; inactive = no such curve, though single readings can be large; an effect the other way counts as inactive or inconclusive. Potency is read from the fitted curve at half-maximal effect.

SMILES	MCF10A rereplic	KB-3-1 cytotox	HT1080 IDH1KD tx	SW480 rerep	KB-V1 cytotox	HT1080-NT tox
Cc1cccc(-c2nc(CN3CCCC(C(=O)NC4CCCC4)C3)c(C)o2)c1 (configuration not stated)	?	i	?	?	9.2µM*	?
O=[N+]([O-])c1ccc(/C=N/n2c(CO)nc3ccccc32)s1	14%	?	?	3.3µM*	i	?
CCC(C)[C@H](NC(=O)Nc1ccc2c(c1)OCCO2)C(=O)O (some centres not stated)	?	i	5%	18µM*	i	-7%
O=C(/C=C/c1ccco1)Nc1nnc(-c2ccco2)s1	5.8µM*	?	-10%	?	?	-20%
N#Cc1c(-c2ccccc2F)cc(C2CC2)nc1SCC(=O)c1cccs1	?	i	1%	10µM*	?	20%
O=C(CC1NCCC[C@H]1O)Cn1cnc2cc(Br)c(Cl)cc2c1=O (some centres not stated)	3%	·	·	1%	·	·
O=C(c1ccccc1)c1nn(-c2ccc(Cl)cc2)cc1C(=O)c1cc2ccccc2oc1=O	?	?	-12%	5%	7.3µM*	-3%
CN(c1ccccc1)S(=O)(=O)c1cccc(NC(=O)CC(C)(C)C)c1	-1%	i	1%	1%	2.6µM*	20%
Nn1c(SCC(=O)Nc2nccs2)nnc1-c1cccnc1	12%	i	4%	0%	i	-7%
O=[N+]([O-])c1ccc2ncnc(N3CCN(Cc4ccc5c(c4)OCO5)CC3)c2c1	-2%	i	-15%	6%	?	-17%
NC(=S)N=Nc1c(O)n(CCCl)c2ccc(Cl)cc12	-3%	?	?	13%	13µM*	-21%
CC(C)CNC(=O)CN(C1CCCCC1)S(C)(=O)=O	?	i	11%	6.5µM*	i	5%
C[C@H](CO)N1C[C@H](C)[C@@H](CN(C)Cc2ccc(-c3ccccc3)cc2)Oc2c(NC(=O)Cc3ccccc3)cccc2C1=O	?	i	-19%	?	?	-8%
COc1ccc(C2=NN(C(=O)c3ccncc3)C(c3ccccc3O)C2)cc1 (configuration not stated)	8%	i	-1%	-4%	i	-20%
Cc1cccn2c(=O)c3cc(C(=O)NCC4CCCO4)c(=N)n(Cc4cccnc4)c3nc12 (configuration not stated)	13µM*	i	11%	9.2µM*	i	13%
CCOc1ccc(/C=C2\C(=O)c3ccccc3OC2c2ccccc2)cc1 (configuration not stated)	5.2µM*	?	-26%	?	16µM*	11%
CCOc1cccc(CNCCO)c1OCc1ccc(Cl)cc1Cl	?	i	-25%	?	i	-4%
Cc1ccc(S(=O)(=O)Nc2cccc(-c3ccc(N4CCC(C)CC4)nn3)c2)s1	·	i	·	·	i	·
CN(Cc1ccccc1)Cc1nc2c(c(=O)n(C)c(=O)n2C)n1CCc1ccccc1	7%	i	0%	-2%	i	13%
Cc1ccc(-n2nnnc2SCC(=O)NCCC2=CCCCC2)c(C)c1	11%	i	-1%	2%	21µM*	2%
CN(C)c1nc(N)nc(CSc2ncc(Cl)cc2Cl)n1	?	i	-1%	4%	15µM*	-3%
COc1c2ccoc2cc2oc(=O)ccc12	-3%	i	-1%	-1%	26µM*	-9%
COC(=O)c1ccccc1NC(=O)CSc1nc(C)cc(C)n1	6%	i	1%	-7%	i	-11%
CC1CCN(c2ccc3c(c2)S(=O)(=O)c2ccccc2C3=O)CC1	18µM*	i	-7%	23µM*	i	-6%
